TDP1 block = inhibitors of human tyrosyl-DNA phosphodiesterase TDP1. hit rate 0.28% among 350,000. Potency, µM (titrated, usually from 130 µM), for the others: at the highest dose activity change, negative = inhibition, actives largely listed as inhibitors. Q9NUW8. recombinant TDP1, AlphaScreen DNA substrate cleavage; note: potency is the fitted concentration of half-maximal effect; nearly all actives have a fitted effect of over 40% in size
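E. coli-derived human Tdp1, 1 nM final. Cpd preinc 15 min RT; substrate 15 nM final, 5 min RT; AS bead mix 10 ug/ml final, 10 min RT. Signal loss = tyrosine-FITC cleavage. No-enzyme wells = max signal.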
DT40 TDP1 no CPT = qHTS for Inhibitors of human tyrosyl-DNA phosphodiesterase 1 (TDP1): qHTS in cells in absence of CPT; AID 686978, 2013; DT40 Tdp1-/- hTDP1 cells, no CPT, ATP luminescence, 48 h; hit rate 15% among 420,000; Potency, µM (top dose mostly 46.2 µM), for inactives: at the top dose activity change, negative = growth inhibition, actives largely listed as inhibitors; note: potency is the fitted concentration of half-maximal effect; nearly all actives have a fitted effect of over 55% in size
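Readout: luminescence from CellTiter-Glo after 30 min in the dark at RT. Cells: DT40 Tdp1-/- with stable hTDP1, 400/well. Exposure: compounds alone, ≥48 hr, 37 °C.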
Six1-Eya2 inh = blocks human Six1 binding to Eya2. Q15475+O00167. hit rate 0.56% among 360,000. AID 651725. activity change, % (no concentration beside the values). AlphaScreen GST-Six1/His-Eya2 binding, biochemical; active compounds read low; in the data active = activity change below about -65%; inconclusive = mostly about -30% to -63%
Target sequence (O00167 whole entry, looked up): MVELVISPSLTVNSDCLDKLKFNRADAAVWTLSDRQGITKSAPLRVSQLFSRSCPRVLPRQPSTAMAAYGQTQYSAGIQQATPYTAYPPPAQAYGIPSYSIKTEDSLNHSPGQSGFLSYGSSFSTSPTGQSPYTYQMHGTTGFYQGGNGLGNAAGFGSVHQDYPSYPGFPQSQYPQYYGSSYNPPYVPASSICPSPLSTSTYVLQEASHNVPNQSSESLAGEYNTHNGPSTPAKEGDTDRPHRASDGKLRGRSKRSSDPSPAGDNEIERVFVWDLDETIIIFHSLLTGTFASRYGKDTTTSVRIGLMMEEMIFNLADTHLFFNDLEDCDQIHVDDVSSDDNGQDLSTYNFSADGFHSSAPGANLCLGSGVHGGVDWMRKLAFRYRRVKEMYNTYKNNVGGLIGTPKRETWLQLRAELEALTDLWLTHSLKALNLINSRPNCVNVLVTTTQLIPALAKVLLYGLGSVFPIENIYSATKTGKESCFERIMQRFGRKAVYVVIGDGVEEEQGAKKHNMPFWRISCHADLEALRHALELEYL
Target sequence (Q15475 whole entry, looked up): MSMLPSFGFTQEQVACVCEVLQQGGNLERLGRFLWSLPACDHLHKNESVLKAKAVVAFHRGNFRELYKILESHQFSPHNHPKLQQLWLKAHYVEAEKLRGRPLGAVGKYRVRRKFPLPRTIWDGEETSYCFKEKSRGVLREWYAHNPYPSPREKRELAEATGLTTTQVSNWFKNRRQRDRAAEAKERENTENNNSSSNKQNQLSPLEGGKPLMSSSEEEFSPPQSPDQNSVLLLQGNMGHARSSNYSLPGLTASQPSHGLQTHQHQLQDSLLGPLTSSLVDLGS
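AlphaScreen with GST-Six1 and His-Eya2 (5X mix: 250 nM and 500 nM), glutathione donor and nickel acceptor beads; buffer 50 mM Tris pH 8.0, 300 mM NaCl, 1 mM TCEP; 1 h at 37 C in the dark.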
DT40 TDP1 CPT = growth inhibition of DT40 Tdp1-/-;hTDP1 cells with camptothecin (screen for TDP1 inhibitors) | hit rate 12% among 420,000 | chicken DT40 Tdp1-/-;hTDP1 cells + 20 nM CPT, ATP luminescence, 48 h | Potency, µM (series often up to 46.2 µM), for inactives: at the highest dose activity change, negative = growth inhibition, usual class: inhibitors | AID 686979; note: potency is the fitted concentration of half-maximal effect; nearly all actives have a fitted effect of over 55% in size
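Chicken DT40 Tdp1-/- cells stably complemented with human TDP1 were seeded at 400 cells/well in medium containing 20 nM camptothecin, exposed to pin-transferred compounds, and grown at 37 °C for at least 48 hr. Viability was read as ATP luminescence.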
CtBP-E1A inh = CtBP/E1A binding inhibition. AlphaScreen GST-E1A/His-CtBP binding, 1536-well; active compounds read low. activity change, % (no concentration beside the values). hit rate 0.49% among 340,000; in the data active = activity change below about -65%; inconclusive = mostly about -30% to -63%
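Steps: dispense buffer (Tris pH 8.0, NaCl 300 mM, TCEP 1 mM, BSA, Tween 20); add 5X protein mix (GST-E1A, His-CtBP, 125 nM each); pin 23 nL compound; 2 h at 37 °C, dark; add 5X beads (50 ug/mL); 1 h; read.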
IL-1B inflam inh = inflammasome signaling inhibition, IL-1 beta readout | THP-1 LPS/ATP IL-1B secretion, AlphaLISA, 16 h; active compounds read low | activity change, % at 57.5 µM | hit rate 4.7% among 360,000; in the data active = activity change below about -50%; inconclusive = mostly about -30% to -49%
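Secreted IL-1B measured by AlphaLISA bead assay after 16 h compound exposure of THP-1 cells; compounds (final up to 57.5 uM) added 1 h before LPS (250 ng/mL) and ATP (1.25 mM) stimulation; lower signal means less secretion.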
* hit, by the source's call; ? = inconclusive; . = no result shown; [ ] = dose if it differs, or a comment. An excerpt weighted towards active compounds, which were near 18% of everything screened. Unless noted, calls come from the whole dose curve; as a rule, active = well fitted curve in the direction sought with a large enough effect; inconclusive = small, poorly fitted or top-dose-only effect, or another doubt; inactive = no such curve, though single readings can be large; an effect the other way counts as inactive or inconclusive. % is set by controls: 0 for no effect and ±100 for the full control effect.

SMILES	TDP1 block	DT40 TDP1 no CPT	Six1-Eya2 inh	DT40 TDP1 CPT	CtBP-E1A inh	IL-1B inflam inh
CN(C)c1ccc(/C=N/NC(=O)c2ccccc2Cl)cc1	0%	7.3µM*	-2	5.8µM*	-5	?
COc1ccc(-n2nc(C(=O)NCC(=O)Nc3cccc(Cl)c3)c3ccccc3c2=O)cc1OC	-4%	15µM*	2	15µM*	-7	2
COc1ccc(C(=O)C2CCCN(S(=O)(=O)C(C)C)C2)c(C)c1 (centres undefined)	0%	?	2	1%	.	10
CCC1(c2ccc(F)cc2)NC(=O)N(CC(=O)Nc2ccc(-c3nc4ccc(C)cc4s3)cc2)C1=O (centres undefined)	5%	6.5µM*	0	13µM*	-4	96
COCc1cccc(-c2csc(C(O)c3ccc(F)c(F)c3)n2)c1 (centres undefined)	.	?	5	?	-16	-19
CCN(CC)c1ccc(C=C2SC(=S)NC2=O)cc1	.	?	-18	13µM*	-21	0
O=C(c1ccco1)N1CCCN(C(=O)c2ccco2)CC1	1%	-30%	4	?	2	0
COC(=O)/C=C/c1cnc[nH]1	.	-7%	1	?	2	12
C=CCn1cc(CN2CCC(C(=O)Nc3cccc(-c4cccc(Cl)c4)c3)CC2)c(C)n1	5%	16µM*	1	16µM*	.	-6
Clc1ccc(-c2nc3ccc(Cl)cn3c2Cc2ccccc2)cc1	.	?	-5	?	3	24
CCc1cccc2c(C(=O)COC(=O)[C@@H]3CC(O)CN3S(=O)(=O)c3ccccc3[N+](=O)[O-])c[nH]c12 (some centres undefined)	2%	21µM*	-8	23µM*	5	-76*
COc1ccc(CC(=O)Nc2nnc(-c3cccc([N+](=O)[O-])c3)s2)cc1	7%	3%	3	5%	3	-17
COc1ccccc1NS(=O)(=O)c1ccc(C(=O)N2CC(C)OC(C)C2)cc1 (centres undefined)	-4%	-5%	6	?	0	15
CCN=C(NCC)SC1CC(=O)N(c2ccc(OCC)cc2)C1=O (centres undefined)	.	-2%	7	-17%	-19	-18
CC[C@H](CO)NCCN[C@H](CC)CO	5%	-9%	0	4%	-6	14
CN(CC(=O)Nc1cccc(F)c1)C(=O)c1cc(-c2cccs2)nn1-c1ccccc1	-4%	16µM*	0	?	0	-6
Cc1c(OCC(=O)NC(Cc2ccc(Cl)cc2)C(=O)O)ccc2c(-c3ccccc3)cc(=O)oc12 (centres undefined)	.	9%	-4	24%	5	-1
Cc1nc(/C(=N/O)C(N)=O)cs1	0%	11%	-13	-11%	-22	19
O=c1oc2ccccc2c(Nc2cc3ccccc3cc2O)c1[N+](=O)[O-]	-6%	5.8µM*	-4	5.8µM*	0	55
CN1CCC(N(C)C(=O)c2cc(-c3ccc(F)cc3)nc3ccccc23)CC1	2%	?	-8	?	2	-68*
CCCCC1=CC2=C(c3ccco3)C(=O)C(C)(OC(=O)c3ccc(OC)cc3)C(=O)C2=CN1CCc1ccccn1 (centres undefined)	3%[12.3 µM]	9.2µM*	-13	5.8µM*	-14	-7
CCc1ccc(NC(=O)Cn2c(=O)n(CCCC(=O)NCc3ccc4c(c3)OCO4)c(=O)c3ccccc32)cc1	-2%	?	.	21µM*	.	.
CSc1nc(=O)n(CCC#N)nc1SC	.	-19%	5	?	-6	29
CCN(CC(=O)Nc1ccccc1OC)CC(=O)Nc1ccccc1C(F)(F)F	-3%	?	-9	?	-6	16
COc1ccc(NC(=S)N2CCN(c3ccc([N+](=O)[O-])cc3)CC2)cc1OC	3%	12µM*	0	10µM*	2	-3
SMILES	TDP1 block	DT40 TDP1 no CPT	Six1-Eya2 inh	DT40 TDP1 CPT	CtBP-E1A inh	IL-1B inflam inh
COc1ccccc1C=NC(CO)C(O)c1ccc([N+](=O)[O-])cc1 (centres undefined)	7%	-3%	-6	-34%	4	17
Nc1ccc(Oc2ccc3nc(-c4ccccc4)c(-c4ccc([N+](=O)[O-])cc4)nc3c2)cc1	12%	?	?	16µM*	?	0
CC1(C)CC2CC(C)(CN2C(=S)NC(=O)c2ccccc2Cl)C1 (centres undefined)	5%	18µM*	0	?	-5	17
CCCCN1CC[C@H]2C=CC[C@@H](C(=O)Nc3ccc(Cl)cc3Cl)[C@H]2C1=O	.	?	-1	16µM*	.	-19
CCCCC1=CC2=C(c3ccco3)C(=O)C(C)(OC(=O)c3ccc(OC)cc3)C(=O)C2=CN1CCOC (centres undefined)	4%[12.3 µM]	-17%	-17	-26%	-13	-19
O=C(Cn1c(=O)cnc2ccccc21)N1CCCc2ccccc21	-9%	?	3	-22%	5	-5
COc1ccc(N(Cc2ccccc2)C(=O)c2nc(SC)ncc2Cl)cc1	6%	5.2µM*	.	10µM*	.	.
Cc1ccc(S(=O)(=O)N2C[C@@H](C)[C@]3(C2)[C@H](O)[C@H](OC(=O)Nc2cccs2)C[C@H]2C(=O)N(c4ccccc4)C(=O)[C@H]23)cc1	.	16µM*	-6	23µM*	-3	-109*
CCN(c1cccc(C)c1)S(=O)(=O)c1ccc2[nH]cc(C(=O)NCCCOC)c(=O)c2c1	2%	?	.	-25%	.	.
O=C(N/N=C/c1ccco1)c1ccccc1OCc1ccccc1Cl	4%	-18%	-16	?	-20	11
C#CCOCCOCCOCCNc1nc(N2CCOCC2)nc(N2CCN(C(=O)CCCCCCCCCCNC(=O)[C@H]([C@@H](C)CC)n3cc(CCCCN=C(N)N)nn3)CC2)n1	4%	-11%	1	-14%	-9	?
Cc1ccc(C(C)C)c(OCCCn2c(=O)oc3ccc(C)cc32)c1	-5%	16µM*	.	?	.	.
CCc1cc(C(=O)NNC(=S)Nc2ccccc2C)cs1	5%	?	19	?	0	-3
OCCC1CN(Cc2cn[nH]c2C2CCCCC2)CCN1Cc1ccccc1 (centres undefined)	5%	-10%	4	?	2	-22
CCc1ccc(CNc2ccc3c(c2)ncn3CC)cc1	.	?	-16	?	-21	-57*
CCc1ccc(NC(=S)N(CCCN2CCOCC2)Cc2ccco2)cc1	1%	?	3	-26%	-3	-23
COc1ccc(C2=NS(=O)(=O)N(C)C(C(=O)Nc3ccc4c(c3)OCO4)=C2)cc1	.	8.2µM*	?	16µM*	-25	-17
CCOC(=O)CN1C(=O)N[C@@H](c2cccc(C(F)(F)F)c2)C(C(=O)OC)=C1C	1%[21 µM]	5%	0	-1%	5	22
CSc1ncccc1C(=O)OCC(=O)Nc1nc(C)c(Cl)cc1Cl	-4%	-5%	11	-7%	-10	27
Cc1noc(C)c1S(=O)(=O)NCCc1csc2nc(-c3ccc(Cl)cc3)nn12	3%	12µM*	.	23µM*	.	.
N#C/C(=C(/O)c1cccc(F)c1)c1nc2ccccc2s1	5%	12µM*	-2	21µM*	.	-59*
CCOC(=O)c1c(C)n(C)c2ccc(OCC(O)Cn3nc(C)c(Br)c3C)cc12 (centres undefined)	3%	18µM*	-2	21µM*	-10	-6
